Common to all, as to test: NCI-60 one-dose screen, 48 h (100 = growth as untreated, 0 = no growth, -100 = all killed)
Common to all, as to details: 10 µM unless noted

In assay [1] the test system is T-47D breast.
The subject of assay [2] is BT-549 breast.
Assay [3] concerns MDA-MB-435 melanoma.
Assay [4] relates to SW-620 colon.
Assay [5] has as its system MCF7 breast.
Assay [6] deals with HCT-116 colon.
The subject of assay [7] is HCC-2998 colon.
Assay [8] deals with KM12 colon.

Data on 15 molecules can be found in PubChem BioAssay (NCI).

The panel holds about 83,000 compounds, 20% with a hit somewhere; the sample as a whole holds those more often.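 Plates (96-well) were seeded with cells, treated with compound at one concentration, and incubated for 48 hours before percent growth was determined.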 Unmarked numbers belong to inactive results. Activity calls are given as the source filed them. Rule for the calls: active = growth percent below 10; inactive = the rest.

As to `FC(F)(F)c1cc(Nc2ccc3c(OCCCN4CCOCC4)cccc3n2)ccc1Cl`, the growth in assay [1] was 48.1%; in assay [2], 62.1%; in assay [3] it was 62.7%; in assay [4], 1.47% (active); in assay [5], 17.9%; in assay [6], 10.8%. Also, the growth in assay [7] is 34.6%; in assay [8] it was -0.295% (active).

For `COc1cc(/C=C2\C(=O)Nc3ccc(Br)cc32)cc(OC)c1OC`, the growth was 53.2% in assay [1]; 58.3% in assay [2]; 21.2% in assay [3]; 36.1% in assay [4]; 24.2% in assay [5]; 37.3% in assay [6]. Besides, the figures for the growth in assay [7] and in assay [8] were 67.6% and 47.8%, respectively.

Turning to `O=C(CCCCCCSc1nc(-c2ccccc2)cc(-c2ccccc2)n1)NO`, the growth in assay [1] was -11.1% (active); in assay [2] it was 30.9%; in assay [3] it was 17.3%; in assay [4], 8.47% (active); in assay [5], 16.1%; in assay [6], 11.6%. For the same molecule, the growth in assay [7] was 63.4%; in assay [8] it was 50.7%.

Turning to `CCN(CC)CCNC(=O)c1cn2ncnc(Oc3ccc(NC(=O)Nc4ccc(Cl)c(C(F)(F)F)c4)cc3)c2c1C`, the growth in assay [1] is -64.3% (active); in assay [2] it was -32.5% (active); in assay [3], -81.4% (active); in assay [4] it was -85.6% (active); in assay [5] it was -84.4% (active); in assay [6], -95.3% (active). The growth in assay [7] was -95.8% (active); in assay [8] it was -80.4% (active).

Take `COC(=O)/C=C1\S/C(=N\Nc2ccc([N+](=O)[O-])cc2[N+](=O)[O-])N(C2CCCCC2)C1=O`: the growth is 12.9% in assay [1]; 86% in assay [2]; 79% in assay [3]; 22.7% in assay [4]; 23.1% in assay [5]; 29.8% in assay [6]. Further, the results for the growth in assay [7] and in assay [8] were 63.1% and 45.9%, respectively.

As to `CC(=O)OC[C@H]1OC(Sc2sc(C(=O)c3ccc(C)cc3)c(N)c2-c2nc3ccccc3s2)[C@H](OC(C)=O)[C@@H](OC(C)=O)[C@@H]1OC(C)=O` (stereo not given in full), the growth is 69.7% in assay [1]; 83.4% in assay [2]; 77.4% in assay [3]; 53.4% in assay [4]; 73.6% in assay [5]; 39.3% in assay [6]. Further, the growth was 94.2% in assay [7] and 80.6% in assay [8].

`C=CCc1cc(C)ccc1NC(C(=O)NCC(=O)OC)c1ccccc1` (stereo not given): the growth was 77.2% in assay [1]; 93.7% in assay [2]; 101% in assay [3]; 117% in assay [4]; 89.8% in assay [5]; 101% in assay [6]. The growth in assay [7] was 98.7%; in assay [8] it was 99.4%.

`c1ccc(Cc2nn3cc(-c4ccccc4)nc3s2)cc1`: the growth in assay [1] was 87.6%; in assay [2] it was 102%; in assay [3] it was 114%; in assay [4], 109%; in assay [5], 87.2%; in assay [6], 78.9%. Besides, the growth in assay [7] was 103%; in assay [8] it was 96.5%.

In the case of `O=C(O)c1cn(C2CC2)c2cc(N3CCN(C(=O)Nc4nc(-c5ccc(Cl)cc5)cs4)CC3)c(F)cc2c1=O`, the growth in assay [1] is 5.75% (active); in assay [2], 0.292% (active); in assay [3], 9.36% (active); in assay [4] it was 20.2%; in assay [5], 2.95% (active); in assay [6], 14.8%. The growth in assay [7] was 30.6%; in assay [8] it was 8.97% (active).

On to `COc1ccc(C(=O)COC(=O)[C@H](C[Se][Se]C[C@H](NC(=O)c2ccc(Br)cc2F)C(=O)OCC(=O)c2ccc(OC)cc2)NC(=O)c2ccc(Br)cc2F)cc1`, for which the growth is -33.1% (active) in assay [1]; -89.6% (active) in assay [2]; 3.85% (active) in assay [3]; -59.7% (active) in assay [4]; -57.3% (active) in assay [5]; -69.1% (active) in assay [6]. For the same molecule, the values for the growth in assay [7] and in assay [8] were -64.1% (active) and -81.6% (active), respectively.

Consider `CN1C(=C2C(=O)OC(C)(C)OC2=O)CCC1C(=O)NCc1ccc(Cl)cc1Cl` (stereo not given), for which the growth is 97.4% in assay [1]; 107% in assay [2]; 109% in assay [3]; 104% in assay [4]; 98.3% in assay [5]; 88.3% in assay [6]. The results for the growth in assay [7] and in assay [8] were 96.5% and 98.5%, respectively.

Consider `O=C(Nc1ccc(F)cc1F)c1cc(F)ccc1O`, for which the growth in assay [1] was 6.93% (active); in assay [2], 8.69% (active); in assay [3], 14.6%; in assay [4], 20.8%; in assay [5], 4.23% (active); in assay [6], 12.8%. The growth was 27.9% in assay [7] and 8.7% (active) in assay [8].

`COc1cc2cc(Oc3ccc(NC(=O)Nc4cccc(C(F)(F)F)c4)cc3)c(C)nc2cc1OCCN1CCOCC1`: the growth in assay [1] was 30.3%; in assay [2], 70.8%; in assay [3], 30.4%; in assay [4] it was 36.9%; in assay [5], 9.35% (active); in assay [6] it was 17.4%. In addition, the results for the growth in assay [7] and in assay [8] were 89.2% and 29.8%, respectively.

Regarding `COc1ccc(C2NC(=O)C(C#N)c3c2sc2c(F)cccc32)c(OC)c1` (stereo not given), the growth in assay [1] was 61.7%; in assay [2], 72.1%; in assay [3] it was -28.7% (active); in assay [4], 32.3%; in assay [5], 24.5%; in assay [6], 23.8%. Moreover, the growth in assay [7] was 88.3%; in assay [8], 32%.

Consider `Cc1ccc2c(-c3cc(-c4ccccc4)nc(N)c3C#N)cc(=O)oc2c1`, for which the growth in assay [1] is 86%; in assay [2] it was 75.8%; in assay [3], 106%; in assay [4], 107%; in assay [5] it was 100%; in assay [6] it was 87.1%. The growth in assay [7] was 96.4%; in assay [8], 97.4%.
